These results are taken from PubChem BioAssay.

Each structure is given as a SMILES string. Unmarked numbers belong to inactive results. The list shows a part of the results. The source made the active and inactive calls. Unless noted, no stated cut-off is given here; in the data, active means inhibition above about 30%; inactive means the rest.

Assay [1] deals with Nuclear receptor coactivator 3 (Homo sapiens) (UniProt Q9Y6Q9). The assay can be described thus: NCOA3 GAL4-fusion reporter inhibition – cell-based, luminescence, quadruplicate, confirmation (AID 588792;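 active means mean inhibition over 43.08%, the solvent-only control mean plus 3 SD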;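 further: 0% = DMSO treated cells and 100% = gossypol at 36 µM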). As to conditions: HEK293 GAL4-SRC3 luciferase reporter, at 3.6 µM, stronger effect = higher value.
Assay [2] deals with transactivating tegument protein VP16 (Human herpesvirus 1), Gal4-VP16 luciferase reporter. Briefly: repression of VP16-driven luciferase reporter – cell-based, luminescence, high throughput, counter-screen for SRC3 inhibitor project (AID 588794). As to conditions: mammalian cells, at 3.6 µM, stronger effect = higher value.
Assay [3] addresses Nuclear receptor coactivator 1 (Homo sapiens) (UniProt Q15788). Briefly: NCOA1 GAL4-fusion reporter inhibition – cell-based, luminescence, quadruplicate, confirmation (AID 588820;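 active means mean inhibition above 46.68%, the untreated control wells mean plus 3 SD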;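 further: 0% = DMSO wells and 100% = gossypol 36 µM treated wells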). As to conditions: HEK293 GAL4-SRC1 luciferase reporter, at 3.6 µM, stronger effect = higher value. For orientation: A reporter such as luciferase makes a cellular process visible.
Assay [4] can be described thus: repression of VP16-driven luciferase reporter – cell-based, luminescence, high throughput, counter-screen for SRC1 inhibitor project (AID 588824; in the data active means inhibition above about 25%). As to conditions: cell-based VP16 transactivation luciferase luminescence; at 3.6 µM; stronger effect = higher value.
A short description of assay [5]: StAR promoter reporter inhibitors, counter-screen for LRH-1 inverse agonist project, cell-based, luminescence, high throughput (AID 651611; in the data active means inhibition above about 28%). As to conditions: StAR promoter luciferase reporter counterscreen, at 3.6 µM, stronger effect = higher value. For orientation: A counterscreen serves to expose hits that act by an unwanted route or on another target.
Assay [6] concerns the target Nuclear receptor subfamily 5 group A member 2 (Homo sapiens) (UniProt O00482). The assay can be described thus: NR5A2 activity suppression in reporter cells – cell-based, luminescence, confirmation (AID 651613; in the data active means inhibition above about 42%;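 further: HEK293T cells co-transfected with LRH-1 and StAR promoter luciferase reporter; 0% = vehicle wells and 100% = parental cells lacking receptor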). As to conditions: cell-based LRH-1 luciferase reporter, inverse agonism; at 3.6 µM; stronger effect = higher value.
The target in assay [7] is Steroidogenic factor 1 (Homo sapiens) (UniProt Q13285). Briefly: inverse agonism at SF1 nuclear receptor – cell-based, luminescence, high throughput, counter-screen for LRH-1 inverse agonist project (AID 651614; in the data active means inhibition above about 44%;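 further: cells cotransfected with StAR promoter reporter and SF1 expression vector; 0% = vehicle on cells with receptor and 100% = vehicle on cells lacking receptor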). As to conditions: cell-based SF1 luciferase reporter, at 3.6 µM, stronger effect = higher value.
Assay [8] can be described thus: compounds suppressing VP16-driven luciferase signal – cell-based, luminescence, high throughput, counter-screen for LRH-1 inverse agonist project (AID 651615; in the data active means inhibition above about 33%). As to conditions: Gal4-VP16 luciferase reporter cells, at 3.6 µM, stronger effect = higher value.
Assay [9] has as its system transactivating tegument protein VP16 (Human herpesvirus 1). The assay can be described thus: compounds suppressing VP16-driven luciferase signal – cell-based, luminescence, single concentration, counter-screen for SRC2 inhibitor project (AID 652007; in the data active means inhibition above about 36%). As to conditions: cell-based VP16 transactivation luciferase reporter, at 8.9 µM, stronger effect = higher value.
Assay [10] has as its target Nuclear receptor coactivator 2 (Homo sapiens) (UniProt Q15596). The assay can be described thus: inhibition of GAL4-SRC2 driven luciferase expression – cell-based, luminescence, HEK293, triplicate, confirmation (AID 652008;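 active means mean inhibition above 46.5%, the solvent-only control mean plus 3 SD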;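 further: 0% = DMSO-treated cells and 100% = Gossypol at 36 µM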). As to conditions: HEK293 GAL4-SRC2 luciferase reporter, at 8.9 µM, stronger effect = higher value.
Assay [11] can be described thus: VP16-driven transactivation reporter suppression – cell-based, luminescence, HEK293, counter-screen for COUP-TFII antagonist project (AID 687007; in the data active means inhibition above about 13%). As to conditions: HEK293 Gal4-VP16 luciferase reporter, at 8.5 µM, stronger effect = higher value.
The target in assay [12] is COUP transcription factor 2 (Homo sapiens) (UniProt P24468). Briefly: retest of COUP-TFII reporter suppressors – cell-based, luciferase reporter, HEK293, triplicate, confirmation (AID 687008;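 active means mean inhibition over three repeats above a set limit taken from the earlier primary screen, cut at about 38% in these data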;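 further: 100% = cells given the luciferase reporter alone without the COUP-TF2 vector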). As to conditions: HEK293 NGFI-A luciferase reporter, luminescence; at 8.5 µM; stronger effect = higher value.

Chain of Nuclear receptor coactivator 3 (Homo sapiens) (Q9Y6Q9 whole entry, looked up, the tested form may be a part): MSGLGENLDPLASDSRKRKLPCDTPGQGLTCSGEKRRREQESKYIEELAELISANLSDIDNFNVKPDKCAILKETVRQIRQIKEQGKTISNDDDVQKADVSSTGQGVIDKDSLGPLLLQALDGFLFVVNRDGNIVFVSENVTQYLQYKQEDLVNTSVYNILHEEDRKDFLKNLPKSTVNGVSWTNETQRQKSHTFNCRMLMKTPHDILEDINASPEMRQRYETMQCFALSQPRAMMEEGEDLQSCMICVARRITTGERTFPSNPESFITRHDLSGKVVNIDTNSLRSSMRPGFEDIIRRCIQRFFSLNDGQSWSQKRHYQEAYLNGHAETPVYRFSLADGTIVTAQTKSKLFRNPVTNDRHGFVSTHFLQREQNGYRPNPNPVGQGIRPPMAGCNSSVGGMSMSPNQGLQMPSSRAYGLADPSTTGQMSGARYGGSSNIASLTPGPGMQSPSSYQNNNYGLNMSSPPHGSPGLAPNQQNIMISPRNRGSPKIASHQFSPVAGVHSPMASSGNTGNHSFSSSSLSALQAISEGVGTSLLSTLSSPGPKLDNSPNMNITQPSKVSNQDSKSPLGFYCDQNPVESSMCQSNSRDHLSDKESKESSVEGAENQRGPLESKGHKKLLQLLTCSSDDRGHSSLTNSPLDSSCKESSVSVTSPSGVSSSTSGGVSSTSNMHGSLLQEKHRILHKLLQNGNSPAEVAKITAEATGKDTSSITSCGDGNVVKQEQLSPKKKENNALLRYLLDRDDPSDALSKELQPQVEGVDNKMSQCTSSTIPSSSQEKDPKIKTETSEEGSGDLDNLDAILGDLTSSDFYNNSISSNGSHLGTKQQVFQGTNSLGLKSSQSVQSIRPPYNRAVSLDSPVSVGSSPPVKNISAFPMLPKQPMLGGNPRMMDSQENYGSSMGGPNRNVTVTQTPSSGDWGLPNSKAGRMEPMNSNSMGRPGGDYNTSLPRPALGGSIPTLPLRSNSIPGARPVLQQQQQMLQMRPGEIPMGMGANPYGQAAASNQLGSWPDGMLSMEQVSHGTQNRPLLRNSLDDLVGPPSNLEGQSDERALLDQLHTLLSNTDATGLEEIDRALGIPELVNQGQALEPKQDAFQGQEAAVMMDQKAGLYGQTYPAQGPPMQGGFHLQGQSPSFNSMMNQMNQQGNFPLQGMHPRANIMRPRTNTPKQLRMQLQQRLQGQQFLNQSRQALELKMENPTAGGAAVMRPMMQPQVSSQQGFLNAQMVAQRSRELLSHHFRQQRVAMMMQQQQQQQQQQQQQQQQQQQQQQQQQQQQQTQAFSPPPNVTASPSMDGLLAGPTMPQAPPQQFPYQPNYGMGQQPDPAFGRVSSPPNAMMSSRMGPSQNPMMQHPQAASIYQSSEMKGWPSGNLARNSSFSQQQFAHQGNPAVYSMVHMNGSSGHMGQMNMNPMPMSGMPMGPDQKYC
Chain of Steroidogenic factor 1 (Homo sapiens) (Q13285 whole entry, looked up, the tested form may be a part): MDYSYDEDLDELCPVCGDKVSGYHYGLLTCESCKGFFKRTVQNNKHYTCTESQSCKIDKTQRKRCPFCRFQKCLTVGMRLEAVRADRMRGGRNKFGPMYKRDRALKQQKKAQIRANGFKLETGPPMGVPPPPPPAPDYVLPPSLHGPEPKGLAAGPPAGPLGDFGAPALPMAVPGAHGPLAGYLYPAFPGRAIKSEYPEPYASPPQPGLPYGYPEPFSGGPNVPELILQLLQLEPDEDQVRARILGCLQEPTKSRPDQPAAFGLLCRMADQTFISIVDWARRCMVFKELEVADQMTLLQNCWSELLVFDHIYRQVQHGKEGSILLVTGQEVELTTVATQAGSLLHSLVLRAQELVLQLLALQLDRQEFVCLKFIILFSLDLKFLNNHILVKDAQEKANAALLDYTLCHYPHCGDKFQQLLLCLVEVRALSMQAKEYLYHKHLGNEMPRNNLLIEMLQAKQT
Chain of Nuclear receptor coactivator 2 (Homo sapiens) (Q15596 whole entry, looked up, the tested form may be a part): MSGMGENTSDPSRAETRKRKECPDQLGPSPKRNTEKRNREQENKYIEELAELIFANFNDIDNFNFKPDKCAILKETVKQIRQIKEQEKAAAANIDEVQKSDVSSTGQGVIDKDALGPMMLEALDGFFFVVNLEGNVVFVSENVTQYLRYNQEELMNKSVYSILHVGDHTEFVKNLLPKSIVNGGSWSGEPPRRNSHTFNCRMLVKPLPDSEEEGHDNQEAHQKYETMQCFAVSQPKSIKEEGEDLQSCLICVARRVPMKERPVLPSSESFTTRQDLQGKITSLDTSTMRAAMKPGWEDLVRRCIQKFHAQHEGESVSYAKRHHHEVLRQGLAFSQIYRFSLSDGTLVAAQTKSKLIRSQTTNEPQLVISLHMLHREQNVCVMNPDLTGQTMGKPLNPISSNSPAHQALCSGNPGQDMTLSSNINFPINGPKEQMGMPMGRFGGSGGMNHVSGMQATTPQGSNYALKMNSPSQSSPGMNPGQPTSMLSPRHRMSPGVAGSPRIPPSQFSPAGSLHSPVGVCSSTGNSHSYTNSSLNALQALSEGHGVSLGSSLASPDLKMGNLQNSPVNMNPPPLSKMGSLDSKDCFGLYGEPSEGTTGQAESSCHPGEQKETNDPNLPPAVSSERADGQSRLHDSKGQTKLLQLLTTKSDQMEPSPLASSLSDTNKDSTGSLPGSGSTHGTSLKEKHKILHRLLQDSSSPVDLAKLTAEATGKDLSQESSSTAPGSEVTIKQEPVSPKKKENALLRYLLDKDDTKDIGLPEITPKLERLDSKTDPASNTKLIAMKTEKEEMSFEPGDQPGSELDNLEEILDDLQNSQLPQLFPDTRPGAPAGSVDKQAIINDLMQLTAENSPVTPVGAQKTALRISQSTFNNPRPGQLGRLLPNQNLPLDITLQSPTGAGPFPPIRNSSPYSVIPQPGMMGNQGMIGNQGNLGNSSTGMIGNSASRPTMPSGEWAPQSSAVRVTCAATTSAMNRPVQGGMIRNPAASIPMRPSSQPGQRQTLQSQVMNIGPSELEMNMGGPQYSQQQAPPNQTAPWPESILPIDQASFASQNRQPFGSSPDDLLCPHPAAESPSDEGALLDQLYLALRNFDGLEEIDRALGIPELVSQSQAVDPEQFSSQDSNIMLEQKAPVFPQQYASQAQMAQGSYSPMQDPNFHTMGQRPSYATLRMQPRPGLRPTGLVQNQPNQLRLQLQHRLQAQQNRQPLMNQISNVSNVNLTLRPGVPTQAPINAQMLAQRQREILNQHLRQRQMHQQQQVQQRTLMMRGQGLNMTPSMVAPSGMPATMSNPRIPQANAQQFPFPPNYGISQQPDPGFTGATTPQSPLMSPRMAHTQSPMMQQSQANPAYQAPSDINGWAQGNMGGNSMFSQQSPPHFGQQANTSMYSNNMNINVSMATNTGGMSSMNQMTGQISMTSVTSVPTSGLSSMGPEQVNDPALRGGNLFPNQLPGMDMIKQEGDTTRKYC
Chain of Nuclear receptor coactivator 1 (Homo sapiens) (Q15788 whole entry, looked up, the tested form may be a part): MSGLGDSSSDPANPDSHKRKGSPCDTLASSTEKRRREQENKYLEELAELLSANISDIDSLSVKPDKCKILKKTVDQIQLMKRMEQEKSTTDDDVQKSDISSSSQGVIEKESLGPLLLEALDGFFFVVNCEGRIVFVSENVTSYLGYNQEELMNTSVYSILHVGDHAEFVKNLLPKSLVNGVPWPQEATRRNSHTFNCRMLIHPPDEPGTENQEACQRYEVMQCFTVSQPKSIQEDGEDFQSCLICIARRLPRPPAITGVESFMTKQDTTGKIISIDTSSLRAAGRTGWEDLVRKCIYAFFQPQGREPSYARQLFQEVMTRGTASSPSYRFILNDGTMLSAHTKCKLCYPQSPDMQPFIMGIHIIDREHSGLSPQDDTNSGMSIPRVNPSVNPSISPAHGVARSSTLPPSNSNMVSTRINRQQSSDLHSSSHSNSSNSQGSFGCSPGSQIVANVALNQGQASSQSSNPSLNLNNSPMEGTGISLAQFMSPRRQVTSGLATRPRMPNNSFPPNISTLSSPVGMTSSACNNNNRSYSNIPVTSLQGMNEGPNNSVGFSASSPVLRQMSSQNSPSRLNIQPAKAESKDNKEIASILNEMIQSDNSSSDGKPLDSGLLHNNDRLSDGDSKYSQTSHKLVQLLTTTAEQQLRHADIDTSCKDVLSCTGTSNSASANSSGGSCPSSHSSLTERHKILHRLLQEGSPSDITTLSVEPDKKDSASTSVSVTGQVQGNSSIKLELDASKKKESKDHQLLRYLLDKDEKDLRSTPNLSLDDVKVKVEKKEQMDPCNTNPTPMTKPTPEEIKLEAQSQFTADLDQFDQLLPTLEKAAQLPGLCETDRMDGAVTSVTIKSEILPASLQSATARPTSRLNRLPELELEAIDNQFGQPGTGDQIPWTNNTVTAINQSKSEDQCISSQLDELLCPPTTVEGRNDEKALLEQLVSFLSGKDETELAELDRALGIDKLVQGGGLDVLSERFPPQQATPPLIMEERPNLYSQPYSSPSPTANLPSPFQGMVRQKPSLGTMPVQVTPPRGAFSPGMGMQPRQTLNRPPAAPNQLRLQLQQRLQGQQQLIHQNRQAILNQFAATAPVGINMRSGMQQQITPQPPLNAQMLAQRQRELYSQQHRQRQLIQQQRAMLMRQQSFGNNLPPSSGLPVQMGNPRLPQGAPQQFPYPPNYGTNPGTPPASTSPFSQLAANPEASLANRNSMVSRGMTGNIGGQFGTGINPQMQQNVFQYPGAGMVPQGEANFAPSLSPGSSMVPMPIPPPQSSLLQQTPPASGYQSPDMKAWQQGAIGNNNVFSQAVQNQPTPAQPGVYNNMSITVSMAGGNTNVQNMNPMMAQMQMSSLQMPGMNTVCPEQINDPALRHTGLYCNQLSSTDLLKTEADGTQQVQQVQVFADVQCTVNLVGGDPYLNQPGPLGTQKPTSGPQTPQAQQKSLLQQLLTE

As usually defined, the inhibition is the relative decrease from the control value, in per cent. For the compound `O=C(Nc1ccc(OC(=O)N2CCCCC2)cc1)N1CCOCC1`, the inhibition is 24.1% in assay [1]; 1.46% in assay [2]; 9.87% in [3]; -2.66% in assay [4]; 29.4% (active) in assay [5]; 19.7% in assay [6]. Moreover, the inhibition in [7] is 37.9%; in assay [8] it was 14.3%; in assay [9] it was 35%; in assay [10] it was 68.5% (active).
For the compound `O=c1[nH]c(O)c(N=Nc2ccc3c(c2)OCCO3)c(=O)[nH]1`, the inhibition in assay [1] was 53.3% (active); in [2] it was 25.7%; in [3], 6.27%; in assay [4], -1.38%; in assay [5] it was 22.6%; in [6] it was 9.98%. The inhibition in [7] was 42.1%; in assay [8], 9.89%; in assay [9], 33.9%; in assay [10], 63.6% (active).
Consider `C[C@]12CC[C@H](O)C[C@H]1CC[C@@H]1C2CC[C@]2(C)[C@@H](C3=CC(=O)OC3)[C@@H](O)C[C@]12O` (stereo partly drawn), for which the inhibition is 75.3% (active) in [1]; 21.1% in assay [2]; -39% in assay [3]; 12.7% in [4]; 87.1% (active) in [5]; 90.4% (active) in assay [6]. In addition, the inhibition was 69.9% (active) in [7], 40.9% (active) in [8], -16.6% in [11] and 30.9% in assay [12].
Take `C[C@]12CCC3C(CCC4=CC(O)CC[C@@]43/C=N/O)C1(O)CCC2C1=CC(=O)OC1` (stereo partly drawn): the inhibition in assay [1] is 95.1% (active); in assay [2], 79.7% (active); in assay [3], 49.1% (active); in assay [4] it was 77.8% (active); in assay [5], 94.8% (active); in assay [6], 108% (active). The inhibition in [7] was 97% (active); in [8], 82.5% (active); in [9] it was 63.6% (active); in [10], 11.4%.
With `NC(=S)c1cn(C2OC(CO)C(O)C2O)c2ncnc(N)c12` (stereo not drawn), the inhibition is 97.4% (active) in assay [1]; 95.9% (active) in assay [2]; 89.7% (active) in [3]; 96.2% (active) in assay [4]; 93.2% (active) in assay [5]; 109% (active) in [6]. For the same compound, the inhibition in assay [7] was 98% (active); in [8], 97.9% (active); in assay [9], 69.4% (active); in assay [10] it was 71.6% (active).
Regarding `C[C@]12CC[C@H](O)C[C@H]1CC[C@@H]1[C@@H]2CC[C@]2(C)[C@@H](C3=CC(=O)OC3)CC[C@]12O`, the inhibition in [1] was 95.3% (active); in [2] it was 82.7% (active); in assay [3] it was 58.7% (active); in [4], 80.1% (active); in assay [5] it was 95.7% (active); in assay [6], 110% (active). The inhibition is 97.4% (active) in [7], 87% (active) in [8], 56% (active) in assay [9] and 30.2% in assay [10].
As for `C[C@]12CC[C@H]3[C@@H](CC[C@]4(O)C[C@@H](O)CC[C@]34C=O)[C@@]1(O)CC[C@@H]2C1=CC(=O)OC1`, the inhibition in assay [1] is 92.8% (active); in [2], 81.1% (active); in assay [3], 46.8% (active); in [4] it was 79.7% (active); in assay [6], 110% (active); in assay [7], 98.7% (active).
Take `N#CC1c2ccccc2-n2nncc2CN1Cc1cc(Cl)cc(Cl)c1` (stereo not drawn): the inhibition was 92.8% (active) in [1]; 84.7% (active) in assay [2]; 79.7% (active) in assay [3]; 90.4% (active) in assay [4]; 90.5% (active) in [5]; 106% (active) in assay [6]. The inhibition in assay [7] is 94.1% (active); in assay [8], 94.3% (active); in [9], 82.2% (active); in assay [10], 84.5% (active).
Turning to `C=C1C(=O)O[C@@H]2C[C@@H](C)[C@@H]3C=CC(=O)[C@@]3(C)[C@@H](OC(=O)CC(=O)O[C@H]3[C@@H]4C(=C)C(=O)O[C@@H]4C[C@@H](C)[C@@H]4C=CC(=O)[C@]43C)[C@H]12`, the inhibition in assay [1] is 97.5% (active); in [2] it was 96% (active); in assay [3] it was 91.3% (active); in assay [4], 95.7% (active); in assay [5] it was 94.5% (active); in assay [6] it was 106% (active). Further, the inhibition was 97.1% (active) in [7], 94.5% (active) in [8], 96% (active) in assay [9] and 99% (active) in assay [10].
As for `CCC(C)C1NC(=O)C(NC(=O)C(CC(C)C)N(C)C(=O)C2CCCN2C(=O)C(C)O)C(C)OC(=O)C(Cc2ccc(OC)cc2)N(C)C(=O)C2CCCN2C(=O)C(CC(C)C)NC(=O)[C@H](C)C(=O)[C@H](C(C)C)OC(=O)CC1O` (stereo partly drawn), the inhibition is 99.5% (active) in assay [1]; 98.2% (active) in assay [2]; 98.5% (active) in assay [3]; 98.1% (active) in assay [4]; 96.4% (active) in assay [5]; 111% (active) in assay [6]. Also, the inhibition in assay [7] was 98.4% (active); in assay [8], 99% (active); in assay [9], 82.2% (active); in assay [10], 79.6% (active).
For the compound `COC1C(O)C(C)OC(OC2CCC3(C=O)C(CCC4C3CCC3(C)C(C5=CC(=O)OC5)CCC43O)C2)C1O` (stereo not drawn), the inhibition is 96.8% (active) in assay [1]; 89.2% (active) in assay [2]; 81.5% (active) in [3]; 88.7% (active) in [4]; 93.6% (active) in assay [5]; 110% (active) in [6]. The inhibition in assay [7] was 97.2% (active); in [8] it was 93% (active); in [11], 51% (active); in [12] it was 76.3% (active).
`C=Cc1cc(OC)c2c(c1)c(=O)oc1c2cc(OC)c2c(O)ccc(C3OC(C)C(O)C(C)(O)C3O)c21` (stereo not drawn): the inhibition is 46.1% (active) in assay [1]; 88.3% (active) in [2]; -23.3% in assay [3]; 88% (active) in assay [4]; 42.7% (active) in assay [9]; -166% in assay [10].
Consider `COc1ccc(CC2C(=O)NC(C)C(=O)N(C)C3C(=O)N(C)C(Cc4ccc(O)c(c4)Oc4ccc(cc4)C3O)C(=O)NC(C)C(=O)NC(C)C(=O)N2C)cc1` (stereo not drawn), for which the inhibition in assay [1] is 98.6% (active); in assay [2] it was 96.7% (active); in [3] it was 94.8% (active); in [4] it was 95.5% (active); in assay [6], 111% (active); in assay [7], 98.8% (active). For the same compound, the results for the inhibition in [9] and in assay [10] were 80.4% (active) and 77.1% (active), respectively.
For `C[C@H]1C[C@@H](C)C(=O)[C@@H]([C@H](O)CC2CC(=O)NC(=O)C2)C1`, the inhibition was 96.7% (active) in assay [1]; 92.3% (active) in [2]; 82.3% (active) in assay [3]; 91.3% (active) in [4]; 110% (active) in assay [6]; 97.9% (active) in [7]. Further, the figures for the inhibition in [9] and in [10] were 63.2% (active) and 62.9% (active), respectively.
